Holding throughout (experiment): DAPPL (digital affinity profiling via proximity ligation, sequencing); 10 mM Tris-HCl pH 7.5, 50 mM NaCl, 1 mM DTT, 4% glycerol, room temperature, 30 min; GST-TFs on glutathione beads, 16-mer random dsDNA library, 0.1% formaldehyde crosslink after washing; high values mean tight binding
Holding throughout (settings): protein: recombinant; tags: N-terminal GST; dsDNA, one strand shown

One assay deals with T1, FLI1 (Homo sapiens, UniProt Q01543 1-452).
T1 sequence: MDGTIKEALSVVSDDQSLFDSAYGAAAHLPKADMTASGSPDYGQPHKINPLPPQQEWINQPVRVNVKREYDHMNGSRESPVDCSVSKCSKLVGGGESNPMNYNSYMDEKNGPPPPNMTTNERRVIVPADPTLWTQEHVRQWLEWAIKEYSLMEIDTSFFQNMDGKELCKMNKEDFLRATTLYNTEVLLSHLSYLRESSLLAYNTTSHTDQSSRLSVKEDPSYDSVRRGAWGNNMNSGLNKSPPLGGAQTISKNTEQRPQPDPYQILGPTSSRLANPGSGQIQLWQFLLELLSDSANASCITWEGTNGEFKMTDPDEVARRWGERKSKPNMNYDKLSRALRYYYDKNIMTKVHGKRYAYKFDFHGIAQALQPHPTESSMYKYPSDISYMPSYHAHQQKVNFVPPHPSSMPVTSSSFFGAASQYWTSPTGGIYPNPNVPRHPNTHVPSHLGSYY
An outline of the steps: (§1)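 A tag-only sample was pooled with DNA-barcoded human transcription factors that had been expressed in yeast as GST fusions and captured on glutathione beads. The pools were incubated for 30 min at room temperature with 200 nmole of a random double-stranded 16-mer DNA library in Tris/NaCl/DTT/glycerol buffer, then washed, crosslinked with 0.1% formaldehyde, proximity-ligated (BsaI/T4 ligase, 1 h, 37 °C), PCR-amplified and sequenced on an Illumina NextSeq500. Binding signal is each hexamer's read frequency for a factor divided by its frequency for the tag-only sample.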

A further assay addresses T2, ELK1 (Homo sapiens, UniProt P19419 1-428).
T2 sequence: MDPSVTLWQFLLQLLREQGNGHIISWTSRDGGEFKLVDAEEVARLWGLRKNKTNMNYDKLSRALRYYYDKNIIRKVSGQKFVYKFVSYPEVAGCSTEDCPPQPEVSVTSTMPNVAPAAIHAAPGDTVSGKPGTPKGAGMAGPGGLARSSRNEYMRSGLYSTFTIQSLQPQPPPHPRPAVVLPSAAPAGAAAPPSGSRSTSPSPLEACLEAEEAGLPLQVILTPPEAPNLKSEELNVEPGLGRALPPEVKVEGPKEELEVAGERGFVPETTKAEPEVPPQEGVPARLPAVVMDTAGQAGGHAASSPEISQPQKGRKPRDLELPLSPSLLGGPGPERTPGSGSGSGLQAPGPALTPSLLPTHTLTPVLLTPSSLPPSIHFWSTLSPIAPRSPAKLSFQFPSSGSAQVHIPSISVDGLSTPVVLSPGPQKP
An outline of the steps:
as §1

In a further assay the target is T3, GABPA (Homo sapiens, UniProt Q06546 1-454).
T3 sequence: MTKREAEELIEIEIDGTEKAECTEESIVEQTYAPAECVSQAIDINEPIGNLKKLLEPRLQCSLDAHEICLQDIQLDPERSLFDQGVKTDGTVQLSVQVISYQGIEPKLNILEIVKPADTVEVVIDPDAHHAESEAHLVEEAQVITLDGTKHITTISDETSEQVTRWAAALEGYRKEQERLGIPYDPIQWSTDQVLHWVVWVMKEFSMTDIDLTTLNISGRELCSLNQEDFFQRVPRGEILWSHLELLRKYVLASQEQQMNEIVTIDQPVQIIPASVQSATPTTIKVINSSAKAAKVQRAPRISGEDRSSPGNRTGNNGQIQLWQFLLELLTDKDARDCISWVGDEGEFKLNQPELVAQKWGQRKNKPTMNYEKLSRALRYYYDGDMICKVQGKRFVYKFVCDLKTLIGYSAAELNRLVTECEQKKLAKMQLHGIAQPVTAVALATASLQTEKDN
The method in brief:
as §1

The next assay addresses T4, ERG (Homo sapiens, UniProt P11308 1-479).
T4 sequence: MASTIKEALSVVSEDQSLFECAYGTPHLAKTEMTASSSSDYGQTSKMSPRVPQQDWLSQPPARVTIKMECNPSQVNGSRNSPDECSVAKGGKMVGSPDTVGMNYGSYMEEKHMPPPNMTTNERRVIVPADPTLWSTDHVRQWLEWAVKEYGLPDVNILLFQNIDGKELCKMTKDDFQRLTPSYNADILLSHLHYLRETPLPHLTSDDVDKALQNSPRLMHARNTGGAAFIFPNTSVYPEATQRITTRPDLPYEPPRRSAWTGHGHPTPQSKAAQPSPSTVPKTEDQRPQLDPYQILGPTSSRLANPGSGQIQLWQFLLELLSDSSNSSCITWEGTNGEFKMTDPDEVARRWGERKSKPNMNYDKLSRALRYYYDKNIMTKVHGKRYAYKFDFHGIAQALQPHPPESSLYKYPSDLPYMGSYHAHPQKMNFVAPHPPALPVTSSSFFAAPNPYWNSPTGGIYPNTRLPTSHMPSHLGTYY
An outline of the steps: as §1

The target of a further assay is ELF1 (Homo sapiens, UniProt P32519 1-619). The method in brief: as §1
For another assay, the target named is T5, EHF (Homo sapiens, UniProt Q9NZC4 1-300).
T5 sequence: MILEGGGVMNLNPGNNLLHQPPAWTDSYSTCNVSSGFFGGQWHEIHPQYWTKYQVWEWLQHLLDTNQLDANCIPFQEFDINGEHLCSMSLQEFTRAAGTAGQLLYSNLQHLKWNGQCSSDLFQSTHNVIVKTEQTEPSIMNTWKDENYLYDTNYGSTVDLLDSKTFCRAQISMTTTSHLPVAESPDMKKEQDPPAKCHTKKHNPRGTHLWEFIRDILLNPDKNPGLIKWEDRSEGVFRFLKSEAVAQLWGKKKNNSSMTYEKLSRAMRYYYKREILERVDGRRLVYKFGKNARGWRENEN
An outline of the steps: as §1

The next assay deals with SPI1 (Homo sapiens, UniProt P17947 1-270). An outline of the steps: as §1
Another assay concerns the target SPIB (Homo sapiens, UniProt Q01892 1-262). An outline of the steps:
as §1

Another assay concerns the target T6, ELK3 (Homo sapiens, UniProt P41970 1-407).
T6 sequence: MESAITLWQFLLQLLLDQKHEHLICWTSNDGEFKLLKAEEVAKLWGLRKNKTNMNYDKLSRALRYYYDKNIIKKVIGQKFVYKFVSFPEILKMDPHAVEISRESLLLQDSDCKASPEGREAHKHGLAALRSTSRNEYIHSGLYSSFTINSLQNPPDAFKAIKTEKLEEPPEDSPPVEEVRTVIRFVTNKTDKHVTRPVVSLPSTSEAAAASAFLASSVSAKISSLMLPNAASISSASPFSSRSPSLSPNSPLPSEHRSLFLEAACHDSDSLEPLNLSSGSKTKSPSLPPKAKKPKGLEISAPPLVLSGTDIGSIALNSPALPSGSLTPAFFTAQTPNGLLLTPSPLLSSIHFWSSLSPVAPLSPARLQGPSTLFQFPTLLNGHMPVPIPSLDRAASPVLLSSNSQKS
An outline of the steps:
as §1

In a further assay the target is T7, FEV (Homo sapiens, UniProt Q99581 1-238).
T7 sequence: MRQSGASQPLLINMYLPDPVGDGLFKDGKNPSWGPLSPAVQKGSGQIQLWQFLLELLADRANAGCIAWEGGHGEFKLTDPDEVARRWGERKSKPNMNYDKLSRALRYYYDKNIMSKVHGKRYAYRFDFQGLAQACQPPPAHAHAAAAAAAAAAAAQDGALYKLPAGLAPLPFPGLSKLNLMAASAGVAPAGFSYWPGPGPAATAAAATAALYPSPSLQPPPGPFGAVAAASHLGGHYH
The method in brief: as §1

The next assay concerns the target ETV5 (Homo sapiens, UniProt P41161 1-510). An outline of the steps:
as §1

The target in a further assay is T8, SPIC (Homo sapiens, UniProt Q8N5J4 1-248).
T8 sequence: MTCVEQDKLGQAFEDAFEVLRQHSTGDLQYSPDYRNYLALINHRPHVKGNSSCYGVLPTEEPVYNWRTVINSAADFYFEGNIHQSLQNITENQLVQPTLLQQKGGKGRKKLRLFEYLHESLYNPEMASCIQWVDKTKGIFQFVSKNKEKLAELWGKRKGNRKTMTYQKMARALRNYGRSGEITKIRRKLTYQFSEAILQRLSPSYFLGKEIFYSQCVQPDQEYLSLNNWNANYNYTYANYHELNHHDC
An outline of the steps:
as §1

Another assay deals with ELF4 (Homo sapiens, UniProt Q99607 1-663). The method in brief: as §1
In another assay the target is T9, ELK4 (Homo sapiens, UniProt P28324-2 1-405).
T9 sequence: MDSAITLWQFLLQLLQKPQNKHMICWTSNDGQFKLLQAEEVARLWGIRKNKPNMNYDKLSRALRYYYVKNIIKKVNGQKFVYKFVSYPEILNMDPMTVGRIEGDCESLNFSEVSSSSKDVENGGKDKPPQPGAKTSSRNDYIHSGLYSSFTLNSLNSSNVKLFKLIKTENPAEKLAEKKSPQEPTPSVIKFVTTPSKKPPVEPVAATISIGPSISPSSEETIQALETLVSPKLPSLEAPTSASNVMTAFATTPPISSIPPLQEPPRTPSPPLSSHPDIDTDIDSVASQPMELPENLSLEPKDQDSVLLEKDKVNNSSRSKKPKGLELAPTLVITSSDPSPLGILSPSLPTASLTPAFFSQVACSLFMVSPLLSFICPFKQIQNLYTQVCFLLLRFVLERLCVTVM
The method in brief:
as §1

In a further assay the target is T10, ETV2 (Homo sapiens, UniProt O00321 1-342).
T10 sequence: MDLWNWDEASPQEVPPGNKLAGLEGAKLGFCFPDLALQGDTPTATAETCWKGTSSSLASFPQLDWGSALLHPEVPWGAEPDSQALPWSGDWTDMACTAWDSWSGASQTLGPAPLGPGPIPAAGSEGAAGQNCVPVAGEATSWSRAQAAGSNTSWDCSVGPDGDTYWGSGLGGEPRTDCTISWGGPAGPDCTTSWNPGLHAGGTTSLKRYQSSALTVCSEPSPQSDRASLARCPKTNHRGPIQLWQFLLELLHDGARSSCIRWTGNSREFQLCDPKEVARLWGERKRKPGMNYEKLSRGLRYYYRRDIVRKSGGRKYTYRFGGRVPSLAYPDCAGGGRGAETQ
An outline of the steps:
as §1

The next assay addresses T11, ELF3 (Homo sapiens, UniProt P78545 1-371).
T11 sequence: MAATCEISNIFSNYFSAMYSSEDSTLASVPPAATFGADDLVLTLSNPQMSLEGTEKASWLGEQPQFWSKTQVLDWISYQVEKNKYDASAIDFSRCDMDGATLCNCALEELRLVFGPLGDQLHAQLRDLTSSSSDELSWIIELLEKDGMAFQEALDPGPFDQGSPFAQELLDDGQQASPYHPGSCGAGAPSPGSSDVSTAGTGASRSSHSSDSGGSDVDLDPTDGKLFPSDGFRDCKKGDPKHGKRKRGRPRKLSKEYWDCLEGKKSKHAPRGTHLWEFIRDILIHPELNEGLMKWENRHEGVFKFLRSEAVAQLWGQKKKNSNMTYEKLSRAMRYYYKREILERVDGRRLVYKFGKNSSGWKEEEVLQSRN
An outline of the steps: as §1

Another assay concerns the target ETV1 (Homo sapiens, UniProt P50549 1-477). The method in brief:
as §1

ETV5, sequence (P41161 whole entry): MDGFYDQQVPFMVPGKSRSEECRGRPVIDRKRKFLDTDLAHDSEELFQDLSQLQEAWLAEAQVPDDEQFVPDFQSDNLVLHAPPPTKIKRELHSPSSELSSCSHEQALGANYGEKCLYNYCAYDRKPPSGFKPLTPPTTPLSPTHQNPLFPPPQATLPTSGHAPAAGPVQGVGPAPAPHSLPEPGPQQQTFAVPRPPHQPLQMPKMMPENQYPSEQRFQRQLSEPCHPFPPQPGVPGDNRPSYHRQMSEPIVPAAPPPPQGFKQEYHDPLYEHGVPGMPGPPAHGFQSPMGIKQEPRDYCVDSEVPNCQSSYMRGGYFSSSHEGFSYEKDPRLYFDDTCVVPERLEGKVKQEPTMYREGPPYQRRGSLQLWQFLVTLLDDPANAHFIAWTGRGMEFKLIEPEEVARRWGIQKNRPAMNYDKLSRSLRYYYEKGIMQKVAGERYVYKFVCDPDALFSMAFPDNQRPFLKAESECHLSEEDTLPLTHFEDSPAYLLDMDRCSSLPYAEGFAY
ETV1, sequence (P50549 whole entry): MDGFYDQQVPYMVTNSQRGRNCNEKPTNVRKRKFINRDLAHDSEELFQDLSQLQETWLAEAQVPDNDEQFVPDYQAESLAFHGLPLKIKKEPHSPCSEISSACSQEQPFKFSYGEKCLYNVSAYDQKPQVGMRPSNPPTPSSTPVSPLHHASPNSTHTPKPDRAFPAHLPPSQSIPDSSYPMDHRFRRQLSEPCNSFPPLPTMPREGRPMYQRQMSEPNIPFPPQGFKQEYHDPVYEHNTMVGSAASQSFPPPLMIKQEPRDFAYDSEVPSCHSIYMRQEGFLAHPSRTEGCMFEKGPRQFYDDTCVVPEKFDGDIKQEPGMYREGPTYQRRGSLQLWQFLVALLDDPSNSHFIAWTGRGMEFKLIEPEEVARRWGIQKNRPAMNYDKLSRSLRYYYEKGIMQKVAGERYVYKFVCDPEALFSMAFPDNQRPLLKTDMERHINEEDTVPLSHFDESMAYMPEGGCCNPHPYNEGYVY
ELF1, sequence (P32519 whole entry): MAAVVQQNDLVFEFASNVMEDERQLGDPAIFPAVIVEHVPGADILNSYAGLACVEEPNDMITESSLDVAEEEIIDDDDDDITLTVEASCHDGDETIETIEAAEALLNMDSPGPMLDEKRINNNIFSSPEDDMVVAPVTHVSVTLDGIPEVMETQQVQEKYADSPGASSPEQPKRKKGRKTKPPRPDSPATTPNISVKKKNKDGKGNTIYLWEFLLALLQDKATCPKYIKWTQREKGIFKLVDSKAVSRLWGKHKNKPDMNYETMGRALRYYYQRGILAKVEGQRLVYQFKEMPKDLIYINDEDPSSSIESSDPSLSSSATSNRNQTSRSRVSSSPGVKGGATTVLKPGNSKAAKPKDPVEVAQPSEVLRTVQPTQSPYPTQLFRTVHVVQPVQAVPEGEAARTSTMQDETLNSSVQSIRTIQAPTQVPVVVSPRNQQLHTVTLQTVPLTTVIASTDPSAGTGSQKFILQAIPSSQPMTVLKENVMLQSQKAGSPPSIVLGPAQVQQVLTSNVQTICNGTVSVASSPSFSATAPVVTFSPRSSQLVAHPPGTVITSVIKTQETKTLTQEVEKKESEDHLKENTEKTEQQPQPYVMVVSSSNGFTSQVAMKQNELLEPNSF
ELF4, sequence (Q99607 whole entry): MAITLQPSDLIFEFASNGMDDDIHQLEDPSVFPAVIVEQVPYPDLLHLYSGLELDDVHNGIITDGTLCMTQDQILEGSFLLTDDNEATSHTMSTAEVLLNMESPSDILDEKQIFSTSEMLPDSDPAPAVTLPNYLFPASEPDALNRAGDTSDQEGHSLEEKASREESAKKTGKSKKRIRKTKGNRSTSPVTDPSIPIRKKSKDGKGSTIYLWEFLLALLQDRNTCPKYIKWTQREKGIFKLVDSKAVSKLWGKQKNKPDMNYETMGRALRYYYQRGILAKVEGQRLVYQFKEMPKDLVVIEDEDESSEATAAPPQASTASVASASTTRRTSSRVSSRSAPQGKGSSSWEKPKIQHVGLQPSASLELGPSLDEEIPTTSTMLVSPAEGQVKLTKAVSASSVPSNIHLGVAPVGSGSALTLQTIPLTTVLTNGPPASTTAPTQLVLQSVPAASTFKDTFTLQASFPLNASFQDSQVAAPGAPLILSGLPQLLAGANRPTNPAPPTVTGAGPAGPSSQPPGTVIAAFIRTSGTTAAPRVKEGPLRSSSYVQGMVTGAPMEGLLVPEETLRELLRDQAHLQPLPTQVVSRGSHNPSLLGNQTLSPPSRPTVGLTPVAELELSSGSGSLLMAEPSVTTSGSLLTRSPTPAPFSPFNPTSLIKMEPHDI
SPIB, sequence (Q01892 whole entry): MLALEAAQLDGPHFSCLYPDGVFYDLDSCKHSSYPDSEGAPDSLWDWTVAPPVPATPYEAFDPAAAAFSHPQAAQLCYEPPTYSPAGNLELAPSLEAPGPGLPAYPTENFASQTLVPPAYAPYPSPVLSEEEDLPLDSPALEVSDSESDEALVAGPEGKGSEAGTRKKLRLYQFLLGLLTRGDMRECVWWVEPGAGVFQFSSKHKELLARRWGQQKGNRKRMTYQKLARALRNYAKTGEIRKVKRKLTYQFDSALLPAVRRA

With GTCCCG, the binding signal with FLI1 is 1.29 fold enrichment (6-mer frequency, TF over GST control); with ELK1, 1.2 fold enrichment (6-mer frequency, TF over GST control); in the assay with GABPA it was 1.21 fold enrichment (6-mer frequency, TF over GST control); in the assay with ERG, 1.22 fold enrichment (6-mer frequency, TF over GST control); in the assay with ELF1 it was 1.24 fold enrichment (6-mer frequency, TF over GST control); with EHF it was 1.2 fold enrichment (6-mer frequency, TF over GST control). Further, the binding signal in the assay with SPI1 was 1.21 fold enrichment (6-mer frequency, TF over GST control); with SPIB it was 1.32 fold enrichment (6-mer frequency, TF over GST control); with ELK3, 1.26 fold enrichment (6-mer frequency, TF over GST control); in the assay with FEV, 1.24 fold enrichment (6-mer frequency, TF over GST control); in the assay with ETV5 it was 1.19 fold enrichment (6-mer frequency, TF over GST control); with SPIC it was 1.23 fold enrichment (6-mer frequency, TF over GST control). Moreover, the binding signal in the assay with ELF4 was 1.17 fold enrichment (6-mer frequency, TF over GST control); with ELK4, 1.23 fold enrichment (6-mer frequency, TF over GST control); in the assay with ETV2 it was 1.06 fold enrichment (6-mer frequency, TF over GST control); with ELF3, 1.26 fold enrichment (6-mer frequency, TF over GST control); in the assay with ETV1, 1.27 fold enrichment (6-mer frequency, TF over GST control).
